The experiment is described as follows: growth inhibition of WT strain, primary screen, mitochondrial fusion inhibitor project, WT and mutant strains, chemical genetic (AID 1362). As to conditions: mitochondrial fusion phenotypic screen, at 10 µM.
The mark [1] stands for this setting: WT strain, growth inhibition, stronger effect = higher value.

These results are taken from PubChem BioAssay AID1362 (SRMLSC, 2008).

SMILES strings stand for the structures. The campaign covered roughly 190,000 compounds. About 4,000 (2.1%) were called active. No stated cut-off is given here; in the data, active means inhibition above about 58%; inactive means the rest, inconclusive results apart; tested in S. cerevisiae. The sample as a whole holds a higher share of actives than the screen did.

As to `Cc1cccc(NC(=O)c2sc(-c3ccccc3)nc2-c2ccc([N+](=O)[O-])cc2)c1`, the inhibition – broadly, the relative decrease from the control value, in per cent – is 2.52% (inactive) under setting [1] and -6.51% (mutant strain inhibition).
For the compound `Cc1noc(C)c1COc1ccc2ccc(=O)oc2c1`, the inhibition under setting [1] is 7.56% (inactive) and the inhibition (mutant strain inhibition) is -14.3%.
For `Cn1nnnc1NCc1ccc(Cl)c(Cl)c1` the same measures were -2% (inactive) and 14.5%.
`CCC1(C)Cc2c(sc3nc(SC)nc(N)c23)CO1` (stereo not given): the inhibition was -20.9% (inactive) under setting [1] and -10.7% (mutant strain inhibition).
For `COc1nc(NC2CCCCC2)nc(N2CCCCCC2)n1`, the inhibition is, setting by setting: under setting [1], 66.3% (active); (mutant strain inhibition) 28.3%.
For `COCCn1c(Cc2cccn2C)nnc1SCC(=O)Nc1nccs1` the same measures were 1.47% (inactive) and 4.94%.
Turning to `Cc1ccc(-c2csc(NNC(=O)c3ccccc3)n2)cc1`, the inhibition was 9.24% (inactive) under setting [1] and 14% (mutant strain inhibition).
In the case of `CN(c1cccc(NC(=O)Nc2ccc(Cl)cc2)c1)S(C)(=O)=O`, the inhibition runs as follows: under setting [1], 96.2% (active); (mutant strain inhibition) -6.73%.
In the case of `CCCN(CCC)c1ccc(C(O)c2nnc(-c3ccccc3)o2)cc1` (stereo not given), the inhibition reads like this: under setting [1], 76.5% (active); (mutant strain inhibition) 31.6%.
For `Cc1nnc(SCc2cccc(Cl)c2)n(N)c1=O`, the inhibition runs as follows: under setting [1], -3.17% (inactive); (mutant strain inhibition) -5.61%.
`Cc1ccc(CNC(=O)c2cccnc2Cl)cc1`: the inhibition was -14.3% (inactive) under setting [1] and -25.1% (mutant strain inhibition).
Take `c1ccc(CC2CCN(c3nc4ccccc4n4cnnc34)CC2)cc1`: the inhibition is, setting by setting: under setting [1], 55.9% (inactive); (mutant strain inhibition) 25.1%.
Regarding `O=C(Nc1ccccc1)/C(=C/c1ccc([N+](=O)[O-])cc1)NC(=O)c1ccccc1`, the inhibition was -0.76% (inactive) under setting [1] and -8.51% (mutant strain inhibition).
For `COc1cccc(-c2nc(S(=O)(=O)c3ccccc3)c(N3CCOCC3)o2)c1` the same measures were -12% (inactive) and -5.11%.
Consider `NC1=NC2(CCCCC2)N(c2ccc(F)cc2F)C(N)=N1`, for which the inhibition runs as follows: under setting [1], -0.71% (inactive); (mutant strain inhibition) -2.91%.
With `Cc1ccc(NC(=S)N(CCCN2CCC(C)CC2)Cc2ccco2)cc1`, the inhibition reads like this: under setting [1], 2.89% (inactive); (mutant strain inhibition) 13.6%.
Consider `Cc1cccc(C)c1NC(=O)C1(N(C(=O)c2ccccn2)c2ccc(O)cc2)CCCCC1`, for which the inhibition is 0.64% (inactive) under setting [1] and -13.5% (mutant strain inhibition).
Take `O=C(COc1ccc(S(=O)(=O)N2CCCCC2)cc1)NCc1ccccn1`: the inhibition was 14.7% (inactive) under setting [1] and 2.79% (mutant strain inhibition).
Take `COc1ccc(Cn2c(-c3ccc(Cl)cc3)c[n+]3ccccc23)cc1`: the inhibition reads like this: under setting [1], 65.1% (active); (mutant strain inhibition) 49.9%.
As for `O=S(=O)(Cc1ccccc1)c1nc2ccccc2n1Cc1ccccn1`, the inhibition runs as follows: under setting [1], 23.5% (inactive); (mutant strain inhibition) 10.5%.
For the compound `CC(C)c1ccc(OCC(O)Cn2cnc3ccccc32)cc1` (stereo not given), the inhibition is 95.7% (active) under setting [1] and 0.12% (mutant strain inhibition).
Turning to `CSCc1cc(N2CCOCC2)nc(SCc2ccc(Cl)cc2Cl)n1`, the inhibition runs as follows: under setting [1], 79.1% (active); (mutant strain inhibition) 52.8%.
In the case of `COc1cc(NC(=O)CN(C)S(=O)(=O)c2ccc3nc(C)sc3c2)cc(OC)c1`, the inhibition under setting [1] is 5.19% (inactive) and the inhibition (mutant strain inhibition) is 4.68%.
On to `CCOC(=O)C1CCc2nc3ccccc3c(=O)n21` (stereo not given), for which the inhibition reads like this: under setting [1], 96.7% (active); (mutant strain inhibition) 18.1%.
For the compound `Clc1ccc(-c2ncc3ccccn23)c(Cl)c1`, the inhibition runs as follows: under setting [1], 24.3% (inactive); (mutant strain inhibition) 2.24%.
Turning to `CC1CC(=S)Nc2ccccc2N1Cc1ccccc1` (stereo not given), the inhibition under setting [1] is 65.9% (active) and the inhibition (mutant strain inhibition) was 26.3%.
As to `Cc1cccc(C)c1NC(=O)C1(C)c2cccc[n+]2CC(=O)N1Cc1cccs1` (stereo not given), the inhibition under setting [1] is -7.87% (inactive) and the inhibition (mutant strain inhibition) was 0.75%.
As to `O=C(Nc1ccccc1Cl)c1ccc2nsnc2c1`, the inhibition was -2.83% (inactive) under setting [1] and -10.8% (mutant strain inhibition).
For `Cc1ccc(NCc2n[nH]c(=S)n2-c2ccccc2)cc1Cl` the same measures were -7.14% (inactive) and 3.54%.
Regarding `Cc1ccc(-n2[nH]c(C)c(/C=N/N3C(=O)c4cccc5cccc(c45)C3=O)c2=O)cc1`, the inhibition under setting [1] is 13.3% (inactive) and the inhibition (mutant strain inhibition) is 13%.
Regarding `COC(=O)C1=C(C)N(c2ccc(C)cc2)/C(=C/c2ccc(O)cc2)C1=O`, the inhibition was 5.84% (inactive) under setting [1] and 0.5% (mutant strain inhibition).
As for `Cc1nc2sc(C(=O)c3ccccc3)c(N)c2c2c1CCCC2`, the inhibition under setting [1] is 66.8% (active) and the inhibition (mutant strain inhibition) turned out to be 35.7%.
`O=C(c1ccco1)N1CCN(c2cccc(Cl)c2)CC1`: the inhibition under setting [1] is 7.68% (inactive) and the inhibition (mutant strain inhibition) was -0.39%.
As for `COc1ccccc1N1CCN(CC(=O)NCCc2ccc(S(N)(=O)=O)cc2)CC1`, the inhibition reads like this: under setting [1], -0.9% (inactive); (mutant strain inhibition) 3.52%.
Take `O=C(CN(CC1CCCO1)C(=O)CNS(=O)(=O)c1ccc(F)cc1)NCc1ccco1` (stereo not given): the inhibition was -16.3% (inactive) under setting [1] and -1.9% (mutant strain inhibition).
Regarding `CCN1CCN(C(C(=O)NC2CCCC2)c2cc3c(cc2[N+](=O)[O-])OCO3)CC1` (stereo not given), the inhibition is 2.26% (inactive) under setting [1] and -2.37% (mutant strain inhibition).
For `CC(O)CNCCOc1cccc(Oc2ccccc2)c1` (stereo not given), the inhibition reads like this: under setting [1], -0.49% (inactive); (mutant strain inhibition) 17.6%.
For `C=CCn1c(=NC(=O)c2cccs2)sc2cc(NC(C)=O)ccc21` the same measures were -0.58% (inactive) and 5.07%.
Turning to `Cc1ccc(-c2csc(NC(=O)c3cccs3)n2)cc1`, the inhibition was 22.4% (inactive) under setting [1] and 16.9% (mutant strain inhibition).
Regarding `Cc1cc2c(cc1C)[n+](C)cn2CC(O)COCC1CC=CCC1` (stereo not given), the inhibition by setting is: under setting [1], 0.89% (inactive); (mutant strain inhibition) -7.37%.
For `Clc1ccc(Nc2nc(-c3cccs3)cs2)nc1` the same measures were 78.8% (active) and 68.5%.
With `O=C(NC(=S)Nc1cccc(-c2ccc(CO)o2)c1)c1cccs1`, the inhibition under setting [1] was 6.13% (inactive) and the inhibition (mutant strain inhibition) is 12.3%.
Take `Cn1nnnc1SCC(=O)NNC(=O)c1ccc(Br)cc1`: the inhibition was -19.9% (inactive) under setting [1] and 0.05% (mutant strain inhibition).
Consider `CCC1CCCCN1S(=O)(=O)Cc1ccccc1Cl` (stereo not given), for which the inhibition is 0.45% (inactive) under setting [1] and 1.41% (mutant strain inhibition).
As for `COc1ccc(NC(=O)c2ccccc2CC[N+](=O)[O-])cc1`, the inhibition by setting is: under setting [1], 1.85% (inactive); (mutant strain inhibition) 1.42%.
For `COCCNC(=O)c1ccc(-n2c(SCc3cccnc3)nc3ccccc3c2=O)cc1` the same measures were -8.55% (inactive) and -7.82%.
Consider `COc1ccc(CN2CCCC(C(=O)c3ccc(Cl)cc3)C2)cc1Cn1cncn1` (stereo not given), for which the inhibition is -19.6% (inactive) under setting [1] and -4.89% (mutant strain inhibition).
Regarding `Cc1cc(C#N)c(SCC(N)=O)nc1-c1ccc(F)cc1`, the inhibition runs as follows: under setting [1], -8.84% (inactive); (mutant strain inhibition) 0.95%.
Take `N=C(N)SCc1cccc2ccccc12`: the inhibition is 41% (inactive) under setting [1] and 10.9% (mutant strain inhibition).
In the case of `c1ccc(-c2cn3cccnc3n2)cc1`, the inhibition is, setting by setting: under setting [1], 7.76% (inactive); (mutant strain inhibition) -1.07%.
For `NC(=O)C[n+]1cccc(C(N)=O)c1` the same measures were -12.7% (inactive) and -23.1%.
For `COC(=O)N/N=C/c1cn(CCCOc2ccc(C)cc2)c2ccccc12` the same measures were 2.1% (inactive) and -14.3%.
Regarding `CCOC(=O)c1[nH]ncc1CN1CCCC(C(=O)c2ccc(OC)cc2C)C1` (stereo not given), the inhibition was 3.7% (inactive) under setting [1] and 9.86% (mutant strain inhibition).
For `OCCCC1CCCCN1Cc1nc(Cc2ccccc2Cl)no1` (stereo not given), the inhibition by setting is: under setting [1], -11.6% (inactive); (mutant strain inhibition) -5.21%.
Take `Cc1ccc(OCC(=O)Nc2ccc(S(=O)(=O)Nc3ccccn3)cc2)cc1`: the inhibition under setting [1] is -2.17% (inactive) and the inhibition (mutant strain inhibition) was found to be -9.5%.
